Molecular target: T1, Testis-specific serine/threonine-protein kinase 2 (Homo sapiens) (UniProt Q96PF2)
T1 sequence (whole entry): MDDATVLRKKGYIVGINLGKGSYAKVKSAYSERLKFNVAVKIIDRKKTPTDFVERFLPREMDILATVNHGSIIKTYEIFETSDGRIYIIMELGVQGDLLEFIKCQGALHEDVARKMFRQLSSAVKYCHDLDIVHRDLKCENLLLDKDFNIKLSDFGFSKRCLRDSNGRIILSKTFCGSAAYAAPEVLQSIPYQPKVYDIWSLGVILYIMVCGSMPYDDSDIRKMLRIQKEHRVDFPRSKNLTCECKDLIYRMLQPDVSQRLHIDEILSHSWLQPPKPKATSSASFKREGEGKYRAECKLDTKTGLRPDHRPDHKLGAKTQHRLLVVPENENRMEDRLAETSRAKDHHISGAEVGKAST
Settings: at 1 µM

| Compound | residual activity [%] |
| --- | --- |
| CCOc1cc2ncnc(Nc3cccc(Br)c3)c2cc1OCC | 82 |
| O=C(c1ccccc1)c1ccc(N2CCOCC2)cc1O | 87 |
| COc1ccc2c(c1)c(C1=C(c3c[nH]c4ccccc34)C(=O)NC1=O)cn2CCCN(C)C | 81 |
| CN(C)c1ccc(/C=C2\C(=O)Nc3ccccc32)cc1 | 92 |
| C[C@@H](N)[C@H]1CC[C@H](C(=O)Nc2ccncc2)CC1 | 102 |
| Cn1c2ccccc2c2c3c(c4c5ccccc5n(CCC#N)c4c21)CNC3=O | 64 |
| CO[C@H]1C[C@@H]2CC[C@@H](C)[C@@](O)(O2)C(=O)C(=O)N2CCCC[C@H]2C(=O)O[C@H]([C@H](C)C[C@@H]2CC[C@@H](O)[C@H](OC)C2)CC(=O)[C@H](C)/C=C(\C)[C@@H](O)[C@@H](OC)C(=O)[C@H](C)C[C@H](C)/C=C/C=C/C=C/1C | 90 |
| c1ccc(-c2n[nH]c3c2oc2ccccc23)cc1 | 96 |
| COc1cccc(-c2cc(=O)c3ccccc3o2)c1N | 89 |
| Cc1ccc(S(=O)(=O)/C=C/C#N)cc1 | 92 |
| COc1cc2ncc(-c3ccccc3)nc2cc1OC | 76 |
| CCC(=O)Nc1ccc2ncnc(Nc3cccc(Br)c3)c2c1 | 95 |
| Nc1cccc(-c2cc3c(Oc4cccc(O)c4)ncnc3[nH]2)c1 | 82 |
| O=C(c1cc2cc(O)ccc2[nH]1)c1cc2cc(O)ccc2[nH]1 | 77 |
| Oc1ccc(Nc2nc(-c3ccc(Cl)cc3)cs2)cc1 | 101 |
| O=C1NC(=O)/C(=C/c2ccc3c(c2)OC(F)(F)O3)S1 | 93 |
| O=C(Nc1nc2ccccc2n1CCN1CCOCC1)c1cccc([N+](=O)[O-])c1 | 102 |
| c1ccc(-c2n[nH]cc2-c2ccnc3ccccc23)nc1 | 96 |
| N#C/C(=C(\N)Sc1ccc(N)cc1)c1ccccc1C(F)(F)F | 62 |
| CCCCc1c(-c2ccc(O)cc2)[nH]c2nccnc12 | 94 |

| Compound | residual activity [%] |
| --- | --- |
| COc1ccc(C(=O)Nc2sc3c(c2C(N)=O)CCCC3)cc1OC | 94 |
| CC(C)n1cnc2/c(=N/c3cccc(Cl)c3)nc(NCCO)[nH]c21 | 88 |
| O=C(Nc1cccc(Nc2cc(Nc3cccc(C(F)(F)F)c3)ncn2)c1)C1CC1 | 91 |
| CC(C)n1cnc2c(NCc3ccccc3)nc(NCCCO)nc21 | 86 |
| O=C1C(Cl)=C(N2C(=O)CCC2=O)C(=O)c2ccccc21 | 84 |
| O=C1NC(=O)/C(=C\c2ccc3nccnc3c2)S1 | 90 |
| Oc1n[nH]c2nnc(-c3c(-c4ccccc4)nn4ccccc34)cc12 | 95 |
| COc1ccc(S(=O)(=O)N(CCO)c2ccccc2CN(C)C/C=C/c2ccc(Cl)cc2)cc1 | 101 |
| N#C/C(=C1/Nc2ccccc2S1)c1ccnc(NCCc2cccnc2)n1 | 82 |
| COc1cc2ncnc(Nc3ccc(O)c(Br)c3)c2cc1OC | 93 |
| Cc1cncc2cccc(S(=O)(=O)N3CCCN(C(=O)CN)C[C@H]3C)c12 | 80 |
| Cc1cccc(-c2[nH]c(C(C)(C)C)nc2-c2ccc3c(c2)OCO3)n1 | 93 |
| c1ccc2c(-c3ccncc3)c[nH]c2c1 | 100 |
| O=C1NC(=O)C(c2cn(CCCO)c3ncccc23)=C1c1cnccn1 | 59 |
| Ic1cccc(CSc2nnc(-c3ccncc3)o2)c1 | 87 |
| CNc1cc2c(Nc3cccc(Br)c3)ncnc2cn1 | 104 |
| NC(=O)Nc1sc(-c2ccc(F)cc2)cc1C(N)=O | 88 |
| COc1cc2ncnc(Nc3ccc(Oc4ccccc4)cc3)c2cc1OC | 97 |
| CSc1nc(-c2ccc(F)cc2)c(-c2ccnc(NC(C)c3ccccc3)c2)[nH]1 (stereo not given) | 98 |
| Nc1n[nH]c2nc3ccccc3nc12 | 95 |

From ChEMBL document CHEMBL2218924, “A broad activity screen in support of a chemogenomic map for kinase signalling research and drug discovery” (Biochem J, 2013)
